According to the supplement of paper PMC12494721:
Structures can show the parent of a compound that is named as a salt.

Columns and labels:
Conditions in all cases: incubation time: 27 h, anaerobic, 37 °C;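 for the amine columns active = adjusted P below 0.05 in both replicates with a change the same way and a mean fold change under 0.8 or over 1.25; inactive = the rest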
[1] = tested on: Clostridium sporogenes DSM 1664; test: growth (OD595) fold change vs plate DMSO controls (fold change (ratio)); higher = more growth
Outline: (§1)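 The measure reported is growth, taken as fold change against the median of DMSO controls on the same plate. Anaerobic mGAM cultures in 96-well plates (27 h, 37 °C) were read at 595 nm, blank-subtracted, corrected for compound background using 20 µM compound solutions in water, and multiplied by a calibration factor of 5 to give OD. Any fold change above 1.5 became NA, and 2 biological replicates were averaged.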

Escherichia coli IAI1 [2] = test: as above
Outline: as §1

[3] = tested on: Klebsiella aerogenes DSM 30053; test: as above
Outline: as §1

[4] = tested on: Ruminococcus gnavus DSM 108212; test: as above
Outline: as §1

[5] = tested on: Klebsiella aerogenes DSM 30053; test: fold change of Histamine concentration vs plate DMSO controls (fold change (ratio)); higher = more amine produced, active = hit call of the paper (significant change in both replicates, either direction)
Outline: (§2)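 In 80 µL wells, cultures of four gut bacterial strains in mGAM started at OD 0.1 before a 1:1 dilution and grew anaerobically at 37 °C for 27 h. Compounds were added to 20 µM final, except sweeteners at 50 µM final. After extraction of whole cultures with cold acetonitrile/methanol plus 0.1% formic acid and centrifugation, amines were measured by LC–triple-quadrupole MS in dynamic MRM mode against external calibration curves, with within-batch drift correction. Values give fold change over DMSO controls on the same plate, averaged across 2 biological replicates.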

[6] = tested on: Clostridium sporogenes DSM 1664; test: fold change of Tryptamine concentration vs plate DMSO controls (fold change (ratio)); higher = more amine produced, active = hit call of the paper (significant change in both replicates, either direction)
Outline: as §2

[7] = tested on: Ruminococcus gnavus DSM 108212; test: as above
Outline: as §2

Escherichia coli IAI1 [8] = test: fold change of Putrescine concentration vs plate DMSO controls (fold change (ratio)); higher = more amine produced, active = hit call of the paper (significant change in both replicates, either direction)
Outline: as §2

[9] = tested on: Klebsiella aerogenes DSM 30053; test: as above
Outline: as §2

Escherichia coli IAI1 [10] = test: fold change of Cadaverine concentration vs plate DMSO controls (fold change (ratio)); higher = more amine produced, active = hit call of the paper (significant change in both replicates, either direction)
Outline: as §2

[11] = tested on: Klebsiella aerogenes DSM 30053; test: as above
Outline: as §2

[12] = tested on: Ruminococcus gnavus DSM 108212; test: fold change of 2-Phenylethylamine concentration vs plate DMSO controls (fold change (ratio)); higher = more amine produced, active = hit call of the paper (significant change in both replicates, either direction)
Outline: as §2

Row | SMILES | growth [1] | growth (Escherichia coli IAI1 [2]) | growth [3] | growth [4] | fold change of Histamine concentration [5] | fold change of Tryptamine concentration [6] | fold change of Tryptamine concentration [7] | fold change of Putrescine concentration (Escherichia coli IAI1 [8]) | fold change of Putrescine concentration [9] | fold change of Cadaverine concentration (Escherichia coli IAI1 [10]) | fold change of Cadaverine concentration [11] | fold change of 2-Phenylethylamine concentration [12]
1 | Cc1nc2ccccc2n1Cc1ccc(Cl)cc1 [Chlormidazole] (20 µM) | 0.927 | 0.947 | 0.963 | 0.899 | 1.06 (inactive) | 1 (inactive) | 0.899 (inactive) | 0.947 (inactive) | 0.978 (inactive) | 0.982 (inactive) | 0.989 (inactive) | 0.854 (inactive)
2 | Clc1cccc(Cl)c1NC1=NCCN1 [Clonidine hydrochloride] (20 µM) | 0.856 | 0.984 | 0.989 | 0.99 | 1.04 (inactive) | 0.953 (inactive) | 1.09 (inactive) | 0.995 (inactive) | 1.01 (inactive) | 0.996 (inactive) | 0.992 (inactive) | 1.08 (inactive)
3 | CCCOc1cc(N)ccc1C(=O)OCCN(CC)CC [Propoxycaine hydrochloride] (20 µM) | 0.975 | 1.01 | 1 | 1.35 | 0.991 (inactive) | 1.02 (inactive) | 1.05 (inactive) | 0.956 (inactive) | 0.986 (inactive) | 0.967 (inactive) | 1.01 (inactive) | 1.09 (inactive)
4 | CN(C)CCC=C1c2ccccc2C=Cc2ccccc21 [Cyclobenzaprine hydrochloride] (20 µM) | 0.862 | 1.01 | 0.985 | 0.869 | 1.06 (inactive) | 1.19 (inactive) | 0.915 (inactive) | 0.987 (inactive) | 1 (inactive) | 1.01 (inactive) | 0.985 (inactive) | 0.921 (inactive)
5 | OCCN1CCN(CC/C=C2/c3ccccc3Sc3ccc(C(F)(F)F)cc32)CC1 [Flupentixol dihydrochloride cis-(Z)] (20 µM) | 1.03 | 0.959 | 0.968 | 0.925 | 1 (inactive) | 1.12 (inactive) | 0.921 (inactive) | 1.02 (inactive) | 0.933 (inactive) | 0.852 (inactive) | 1.02 (inactive) | 1.06 (inactive)
6 | OC(Cn1cncn1)(Cn1cncn1)c1ccc(F)cc1F [Fluconazole] (20 µM) | 0.908 | 0.984 | 1.01 | 1.04 | 0.956 (inactive) | 1.05 (inactive) | 1.01 (inactive) | 0.989 (inactive) | 1.01 (inactive) | 1.01 (inactive) | 1.02 (inactive) | 0.959 (inactive)
7 | O=C1OCCN1/N=C/c1ccc([N+](=O)[O-])o1 [Furazolidone] (20 µM) | 0.395 | 1.04 | 0.855 | 1.22 | 0.991 (inactive) | 0.402 (inactive) | 0.973 (inactive) | 0.81 (inactive) | 0.937 (inactive) | 1.75 (active) | 1 (inactive) | 1.11 (inactive)
8 | NC(=O)C(c1ccccc1)(c1ccccc1)[C@@H]1CCN(CCc2ccc3c(c2)CCO3)C1 [Darifenacin hydrobromide] (20 µM) | 1.04 | 0.975 | 1.02 | 0.96 | 0.873 (inactive) | 1.19 (inactive) | 1.1 (inactive) | 0.943 (inactive) | 1.05 (inactive) | 0.961 (inactive) | 1.15 (inactive) | 1.25 (inactive)
9 | CC(C)(C)NCC(O)COc1cccc2c1CC(O)C(O)C2 (centres undefined) [Nadolol] (20 µM) | 1.08 | 0.986 | 1.03 | 0.969 | 0.981 (inactive) | 1.08 (inactive) | 1.02 (inactive) | 1.06 (inactive) | 0.988 (inactive) | 1 (inactive) | 1 (inactive) | 0.971 (inactive)
10 | CC(Oc1ccccc1)C(=O)N[C@@H]1C(=O)N2[C@@H]1SC(C)(C)[C@@H]2C(=O)O (some centres undefined) [Phenethicillin potassium salt] (20 µM) | 0 | 1.05 | 0.995 | 0 | 0.936 (inactive) | 0.0424 (active) | 0.045 (active) | 0.969 (inactive) | 0.954 (inactive) | 1.06 (inactive) | 1.02 (inactive) | 0.0417 (active)
11 | CCCCCN(C)CCC(O)(P(=O)(O)O)P(=O)(O)O [Ibandronate sodium] (20 µM) | 1.07 | 0.989 | 0.973 | 0.926 | 1.04 (inactive) | 1.05 (inactive) | 0.934 (inactive) | 1 (inactive) | 1.01 (inactive) | 1.03 (inactive) | 0.994 (inactive) | 0.958 (inactive)
12 | Cc1cc(C2CCCCC2)n(O)c(=O)c1 [Ciclopirox ethanolamine] (20 µM) | 0.962 | 1.05 | 1.06 | 1.13 | 0.978 (inactive) | 1.04 (inactive) | 1.02 (inactive) | 1.06 (inactive) | 0.994 (inactive) | 1 (inactive) | 1 (inactive) | 0.976 (inactive)
